Compound activity (PubChem)
The list is not random: actives were taken first. Their share in the collection is about 3.8%.
TSHR ag: qHTS Assay for Agonists of the Thyroid Stimulating Hormone Receptor; Thyrotropin receptor (Homo sapiens), P16473; HEK293-CNG-TSHR cells (CNG channel as cAMP sensor), membrane potential dye, cAMP; Potency, µM (series often up to 57.1 µM), without a hit: at the top dose activation, hits mostly activators; actives 0.48% (n = 73,000); AID 926, 2007; active = well fitted activation curve with a large enough effect in the main read-out, with a control signal flat, not every such curve was filed as active; inconclusive = small, poorly fitted or top-dose-only effect, or a change in a side signal; inactive = no such curve, though single readings can be large or run the other way; % of control where 0% means no effect;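 also: the control signal comes from parental cells without the receptor; potency is read from the fitted curve at half-maximal effect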
Target sequence (P16473 whole entry, looked up): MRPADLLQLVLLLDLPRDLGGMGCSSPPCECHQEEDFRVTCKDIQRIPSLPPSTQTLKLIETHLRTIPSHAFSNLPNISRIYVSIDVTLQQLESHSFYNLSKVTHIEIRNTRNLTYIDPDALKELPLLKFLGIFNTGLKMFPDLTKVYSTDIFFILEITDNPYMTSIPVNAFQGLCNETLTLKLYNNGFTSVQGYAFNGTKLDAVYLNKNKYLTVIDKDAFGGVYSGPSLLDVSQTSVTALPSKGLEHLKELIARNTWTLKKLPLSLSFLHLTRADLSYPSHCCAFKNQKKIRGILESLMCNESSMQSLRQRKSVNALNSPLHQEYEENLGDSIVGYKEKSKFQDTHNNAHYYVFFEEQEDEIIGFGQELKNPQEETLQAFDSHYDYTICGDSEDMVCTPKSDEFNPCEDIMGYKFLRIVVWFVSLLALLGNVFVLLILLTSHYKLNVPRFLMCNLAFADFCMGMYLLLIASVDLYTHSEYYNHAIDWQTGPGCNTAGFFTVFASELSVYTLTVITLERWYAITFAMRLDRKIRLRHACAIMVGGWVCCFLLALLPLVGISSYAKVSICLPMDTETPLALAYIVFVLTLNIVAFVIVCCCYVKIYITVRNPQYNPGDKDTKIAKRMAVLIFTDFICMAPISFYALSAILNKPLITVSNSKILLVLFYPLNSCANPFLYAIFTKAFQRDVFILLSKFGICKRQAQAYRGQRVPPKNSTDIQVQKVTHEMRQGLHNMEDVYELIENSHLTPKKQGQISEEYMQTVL
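HEK 293 cells stably expressing TSHR and a modified CNG channel, with CNG-only parental cells as counterscreen, were preloaded 60 min at room temperature with membrane potential dye containing 100 uM RO 20-1724. Compound exposure was 30 min, and depolarization was read as fluorescence at 590 nm.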
Ub-GFP proteasome: Ubiquitin-GFP Assay; Ubiquitin-GFP reporter cells, proteasome inhibition, GFP fluorescence; response scale: untreated = 0%, 10 µM MG-132 = 100%; Potency, µM (top dose mostly 45.9 µM), for inactives: at the highest dose activation (GFP accumulation), usual class: activators; 67,000 tested, under 10 active; active = well fitted activation curve with a large enough effect, not every such curve was filed as active; inconclusive = small, poorly fitted or top-dose-only effect, or another doubt; inactive = no such curve, though single readings can be large or run the other way; also: potency is read from the fitted curve at half-maximal effect
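U2OS Ub(G76V)-GFP reporter; O/N plating, 0.5% FBS; cpd 46 uM–2.9 nM, 4 h, 37 °C; GFP+ cell count, 488/515 nm; norm. to basal vs 10 uM MG-132; CRC fit.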
ERK AVP block: qHTS Assay for Inhibitors of the ERK Signaling Pathway using a Homogeneous Screening Assay | HEK293-V1b, vasopressin-stimulated pERK AlphaScreen | Potency, µM (top dose mostly 57.5 µM), for the others: top-dose activity, negative = inhibition, most hits filed as inhibitors | actives 0.99% (n = 72,000) | AID 995, 2007; also: potency is read from the fitted curve at half-maximal effect; % is scaled to controls: 0 for no effect and ±100 for the full control effect; nearly all actives have a fitted effect of over 55% in size
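HEK293 cells stably expressing V1b receptor, preincubated 30 min at 37 °C with compound, then stimulated 5 min with 25 nM vasopressin. Phospho-ERK by AlphaScreen SureFire after 5 h RT; normalized to DMSO and vasopressin; AC50 by Hill fit.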
Epigenetic mod: qHTS Assay for Epigenetic Modulators; mouse C127i GFP locus derepression, cytometry, 30 h; Potency, µM (doses to about 46.1 µM), without a hit: at the top dose GFP derepression (activation); actives 0.09% (n = 68,000); AID 597, 2007; also: % of control where 0% means no effect
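Read-out is the number of GFP-positive cells, scored as fluorescent objects 20 to 120 um wide, reflecting derepression of a silenced CMV-GFP reporter in murine C127i cells after 30 h compound exposure at 37 C.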
HBB splicing: qHTS Assay for Modulators of Hemoglobin Beta Chain Splicing. HBB splicing reporter cell assay, activation; EGFP reporter with mutant IVS2-654 intron; response scale: normalised to 500 nM splice-correcting PNA. Potency, µM (top dose mostly 46.1 µM), inactives show at the highest dose activation, most hits filed as activators. actives 0.06% (n = 65,000). AID 925, 2007; also: potency is read from the fitted curve at half-maximal effect; 0% is about no effect
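Compounds were applied for 2 days to HeLa EGFP-654 cells, 500/well in Optimem with 2% FCS. The reporter's EGFP is disrupted by mis-splicing of beta-globin intron IVS2-654. Readout: summed well GFP fluorescence from 488 nm laser scanning; reference was 500 nM antisense […] 654 PNA.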
HEK293 cAMP ctrl: qHTS Assay for Agonists of the Thyroid Stimulating Hormone Receptor: Activators of Intracellular cAMP Concentrations in Parental HEK 293; parental HEK293 CNG cAMP sensor, membrane potential fluorescence; actives 2.5% (n = 73,000); AID 938, 2007; Potency, µM (top dose mostly 57.1 µM), inactives show at the top dose activation, usual class: activators; also: potency is read from the fitted curve at half-maximal effect; % of control where 0% means no effect; nearly all actives have a fitted effect of over 55% in size
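Counterscreen for endogenous-receptor signalling: CNG-channel HEK 293 cells report cAMP rise by membrane depolarization. After 60 min dye equilibration with 100 uM RO 20-1724, compounds incubated 30 min before bottom-read fluorescence at 590 nm.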
Starred values were filed as active, the others as inactive; ? = inconclusive; . = no result shown; [ ] = dose if it differs, or a comment. Unless noted, calls follow the shape of the dose curve; as a rule, active = well fitted curve in the direction sought with a large enough effect; inconclusive = small, poorly fitted or top-dose-only effect, or another doubt; inactive = no such curve, though single readings can be large; an effect the other way counts as inactive or inconclusive.

SMILES	TSHR ag	Ub-GFP proteasome	ERK AVP block	Epigenetic mod	HBB splicing	HEK293 cAMP ctrl
Cc1nc2cnc(Oc3ccccc3)nc2n(CCc2ccccc2)c1=O	?	-3%	12%	3%[9.22 µM]	1%	1.6µM*
COC(=O)C/C=C\[C@@H](C)[C@@H](/C=N\O[C@@H](C)CN1CCCCc2nc(C)c(C)cc21)NS(=O)(=O)c1ccc(C)cc1	?	.	7%[11.5 µM]	.	1%[9.22 µM]	?
C[C@H]1NC(=O)NC1=O	?	6%[20.5 µM]	25%[25.7 µM]	0%[20.6 µM]	0%[20.6 µM]	?
CCOC(=O)c1cccc(NC(=O)c2cc3sccc3n2C)c1	?	-2%	20%	3%	0%[57.5 µM]	10µM*
Cc1cc(N2CCN(C(c3ccccc3)c3ccccc3)CC2)n2ncnc2n1	?	7%	?	-2%	-1%[1.84 µM]	?
O=S(=O)(O)c1ccc(N=Nc2ccc3c(S(=O)(=O)O)cccc3c2O)c2ccccc12	7%[11.4 µM]	0%[9.17 µM]	-21%[11.5 µM]	3%[9.22 µM]	0%[9.22 µM]	4%[11.4 µM]
Cc1ccc2c3c(c(SCC(=O)Nc4nonc4C)nc2c1)CCCC3	?	-4%	-9%	4%	.	7.9µM*
CC(=O)Nc1ccccc1OCC(=O)c1cc(C)n(Cc2cccs2)c1C	?	0%	15%	3%	0%[57.5 µM]	10µM*
NCCC[C@@H](CC(=O)N[C@@H]1CCCC[C@H]1C(=O)N[C@H](CC(=O)N[C@@H](CCC(=O)O)CC(=O)O)Cc1c[nH]c2ccccc12)NC(=O)C[C@H](Cc1c[nH]c2ccccc12)NC(=O)[C@@H]1CCCC[C@H]1N	4%	.	.	.	1%	7%
CCCC[C@@H]1C[C@H]1C(NC(=O)c1cccs1)c1ccc(Cl)cc1 (stereo not given in full)	?	.	2%	.	2%	?
O=C(CSc1nnc(-c2ccc(O)cc2)n1Cc1ccco1)c1cccs1	10µM*	2%	?	0%	0%	27%
CCCC[C@@H]1C[C@H]1C(NC(=O)c1ccco1)c1ccccc1 (stereo not given in full)	?	.	21%	.	2%	16µM*
CCCn1nnc(NC(=O)c2ccc(Cl)cc2Cl)n1	-2%	4%	4%	0%	.	2%
COc1cc2c(cc1OC)-c1cc(Nc3ccc4c(c3)OCCO4)nc(=O)n1CC2	.	-6%	10µM*	2%	-4%[57.5 µM]	-11%
O=C1CC(N2CCN(C3CCc4ccccc4C3)CC2)C(=O)N1c1ccccc1 (stereo not given)	?	-13%	-12%	-4%	1%	25µM*
CCc1cccc(NC(=O)CN2C(=O)NC3(CCCCCCC3)C2=O)c1	13µM*	-3%	10%	0%	-1%	14%
COCCNc1nc(-c2ccccc2Cl)nc2ccccc12	15%	0%	?	2%[9.22 µM]	-2%	22%
O=C(Nc1ccc(CN2CCOCC2)cc1)c1ccc(-c2ccc(Br)cc2)o1	?	1%	32µM*	9%	0%	25µM*
CCOC(=O)c1oc2ccccc2c1NC(=O)c1cccc(OC)c1	?	5%	6%	6%	-2%	32µM*
Cc1ccc(Cn2c(SCC(C)C)nc3c2c(=O)n(C)c(=O)n3C)cc1	?	0%	19%	1%	0%[57.5 µM]	25µM*
c1ccc2sc(N3CCN(Cc4nnnn4CC4CCCO4)CC3)nc2c1 (stereo not given)	?	-3%	-7%	3%	0%[57.5 µM]	25µM*
CCOC(=O)CNS(=O)(=O)c1cc(-c2nn(C)c(=O)c3ccccc23)ccc1C	.	.	.	7%[20.6 µM]	.	.
CCN(c1cccc(C(F)(F)F)c1)S(=O)(=O)c1ccc2c(c1)CCN2C(=O)C1CC1	?	12%	-1%	-1%	-3%	25µM*
CCC(C)(C)NC(=O)C(c1ccncc1)N(Cc1cccs1)C(=O)Cn1nnc2ccccc21 (stereo not given)	?	-3%	-5%	2%	0%[57.5 µM]	20µM*
CCOc1ccc(C2C=C(c3ccc(C)cc3)Nc3nnnn32)cc1 (stereo not given)	20%	20%	-2%	10%	2%[1.84 µM]	18%
SMILES	TSHR ag	Ub-GFP proteasome	ERK AVP block	Epigenetic mod	HBB splicing	HEK293 cAMP ctrl
COc1ccc(S(=O)(=O)NCCSc2ccc(C)cc2)cc1OC	?	4%	-8%	-2%	0%[9.22 µM]	?
CCN(Cc1ccccc1)C(c1ccncc1)c1nnnn1C(C)(C)C (stereo not given)	?	1%	5%	-2%	.	?
FC(F)(F)c1ccccc1-c1cc(N2CCNCC2)ncn1	4%	0%	-4%	3%[9.22 µM]	1%	5%
COc1ccc(OC)c(NC(=O)c2cc(-c3cc(Cl)ccc3O)n[nH]2)c1	4%	8%	25µM*	0%	2%	17%
Cc1ccc(S(=O)(=O)Cn2nnnc2C(C(C)C)N2CCN(Cc3ccco3)CC2)cc1 (stereo not given)	7%	3%	31%	-1%	0%[57.5 µM]	-2%
CO[C@H]1COC(=O)[C@@H](Cc2ccccc2)NC(=O)[C@@H](C)COC(=O)C/C=C\[C@@H]1C	-1%[11.4 µM]	.	11%[11.5 µM]	.	3%[9.22 µM]	2%[11.4 µM]
Cc1cc(C)c(S(=O)(=O)Nc2ccccc2C(F)(F)F)c(C)c1	?	8%	-29%	0%	.	40µM*
Cc1nonc1NC(=O)CSc1nc2cc(Cl)ccc2c2c1CCCC2	?	-1%	9%	5%	0%	?
Cc1nc(NCc2ccccc2)c2nc(-c3ccccc3)n(CCN3CCOCC3)c2n1	?	-6%	9%	.	-1%	32µM*
CCCCC(=O)Nc1ccc(N2CCN(C(=O)CC)CC2)cc1	5%	7%	25µM*	0%	-1%	10%
Cc1cc(-c2nnco2)c(C)n1-c1ccc(F)cc1	?	-7%	?	0%	-1%	16µM*
COc1ccc(CN(C(=O)CNC(=O)c2ccco2)C(C(=O)NC2CCCC2)c2ccco2)cc1 (stereo not given)	10%	6%	-6%	-1%	.	27%
Nc1[nH]c(=O)nc2c1ncn2[C@H]1O[C@@H](CO)[C@@H](O)[C@@H]1O	21%[11.4 µM]	0%[9.17 µM]	-3%[11.5 µM]	2%[9.22 µM]	2%[9.22 µM]	4%[11.4 µM]
C(=N\n1cnnc1)/c1cccc(Oc2ccccc2)c1	.	.	.	0%[20.6 µM]	.	.
Cc1ccc(C(=O)OCc2nnc(-c3ccccc3)o2)o1	4%	0%	9%	-1%	-1%	22%
CCc1c(C)c2ccc(OCC(=O)N(C)C)c(C)c2oc1=O	5%	3%	-25%	2%	2%	1%
O=C1c2ccccc2NC(c2ccco2)N1O (stereo not given)	-8%	13%	-22%	-2%	-2%	-3%
